# About 240 (0.067%) of roughly 360,000 compounds were called active. Cut-off read from the data, not from the text of the source: active = activation above about 50%; inconclusive = mostly about 30% to 49%; inactive = weaker than that. Shown is part of a subset that was picked to be rich in actives.
# Test: qHTS of IL-2 Activators; note: 0% is about no effect
# Conditions: IL-2 activation reporter assay, cell-based qHTS; hits give high values; in transgenic mouse T cells; stimulated with anti-CD3/CD4/CD28 beads
# Text: The adaptive immune response against any infectious agent begins with the activation of an antigen specific T cell. This relatively rare and inert ("naive") T cell undergoes a massive proliferative expansion and differentiation process to generate sufficient number of potent pathogen-specific effector T cells. The effector T cells fight the infection by making cytokines and helping other cells to become fully armed as well. If any naive T cell has antigen receptors (TCRs) that can be activated by self peptides, then a variety of regulatory mechanisms kick in to prevent this cell from performing to its full potential. These processes collectively constitute the phenomenon of immunological tolerance and their failure leads to autoimmunity. One arm of tolerance involves generation of biochemical negative feedback downstream of the TCR (tuning). This is especially relevant to self antigens present in the body over long periods of time (chronic), which form the bulk of our proteome. The negative feedback serves to tune the TCR signaling, such that the ambient antigenic stimulation is nullified intracellularly. Unfortunately, this critical machinery serves as a target for chronic viral, bacterial and parasitic infections (as well as tumors), which can evade a robust immune response, simply by allowing T cells to tune down their signaling to pathogen or malignancy derived antigens. As such, disrupting the tuning in such cases would allow the tolerant T cell to function again and deliver a robust effector response.
# If a therapeutic can restore responsiveness to the tuned down T cell, even for a short time, they could combat the pathogen without any additional immunization. To that end, we have developed a sensitive HTS T cell based assay based on IL-2. This assay will be screened against the Molecular Libraries Small Molecule Repository (MLSMR) to find small molecules that could elicit this response.
# NIH Chemical Genomics Center [NCGC]
# NIH Molecular Libraries Probe Centers Network [MLPCN]
# Assay Submitter (PI): Ron Schwartz, NIAID
# 4 microL (750 cells/well) of unstimulated transgenic mouse T cells (columns 1-3,5-48) are dispensed into Aurora LoBase, black clear-bottom 1536-well assay plates; column 4 receives an identical concentration of transgenic memory T cells as a non-tolerant control. Compounds are then transferred via Kalypsys pin tool equipped with 1536-pin array (10 nL slotted pins, V&P Scientific, San Diego, CA). Following addition of compound and a 60 minute incubation, 1 microL of bead stimulation solution ((0.04 micron Fluospheres (Life technologies, CA) coated with 10ug/ml each anti-CD3 and anti-CD4 (clones 2C11 and GK1.5, BD Biosciences, CA) and mixed with 1ug/ml anti-CD28 (clone PV-1, BD biosciences, CA)). columns 2-48) is added to stimulate the IL-2 response pathway; media is instead added to column 1 as an unstimulated control, while PMA/ionomycin (Sigma Aldrich, MO) is added to column 3 as a control for IL-2 tolerance bypass. The plates are then incubated at 37 degrees C for 18 hours. EGFP and DsRed signal are then detected using an Acumen eX3 Explorer fluorescent plate cytometer. All cells are dispensed in cell media containing EHAA (Quality Biologicals, MD), RPMI (Quality Biologicals, MD), Glutamine (Life Technologies, CA), Penicillin/Streptomycin (Quality Biologicals, MD), 2-ME (Sigma Aldrich, MO) and 10% FBS (Gemini Bioproducts, CA) .
row,SMILES,activation
1,Cc1ccc(C)c(NS(=O)(=O)c2cc(Br)cnc2N)c1,-0.259% (inactive)
2,COc1ccc(COC[C@H](CC(C)C)N2CCN(C(=O)c3cccc(C(F)(F)F)c3)CCC2=O)cc1,-1.15% (inactive)
3,CCCN(CC1CC1)C(=O)COC(=O)c1ccc(C)cc1O,-0.72% (inactive)
4,O=C(CCN1C(=O)c2ccccc2C1=O)NNC(=O)c1ccc(Cl)cc1Cl,0.499% (inactive)
5,CCOC(=O)N1CCN(C(=O)c2ccccc2SCC(=O)NCC2CCCCC2)CC1,-1.16% (inactive)
6,O=c1[nH]c(CSc2ccccc2)nc2c1oc1ccccc12,0.844% (inactive)
7,O=C1/C(=C\c2cccnc2)CN(Cc2ccccc2)C/C1=C\c1cccnc1,-0.836% (inactive)
8,Cc1cccc(NC(=O)CSc2nc3c(c(=O)[nH]2)CCC3)c1C,-0.45% (inactive)
9,COc1ccccc1N(C(=O)Cn1nnc2ccccc21)C(C(=O)NCc1ccco1)c1ccc(C)o1 (configuration not stated),-0.406% (inactive)
10,O=C(Oc1ccc(Br)cc1C(=S)N1CCOCC1)c1cccc([N+](=O)[O-])c1,0.801% (inactive)
11,O=C1Cc2ccccc2Sc2ccc(Cl)cc21,-0.448% (inactive)
12,CCOC(=O)C1CCCN(S(=O)(=O)c2ccc3c(c2)C(C)(C)C(=O)N3C)C1 (configuration not stated),-2.21% (inactive)
13,CN(CCCC(=O)Nc1nccs1)S(=O)(=O)c1ccc(Cl)cc1,-1.49% (inactive)
14,Cc1ccccc1OC(=O)Cn1c(C(F)(F)F)nc2ccccc21,0.516% (inactive)
15,Cc1cc(C)cc(C(=O)NC(CC(N)=O)c2ccc(N3CCC(N4CCCCC4)CC3)c([N+](=O)[O-])c2)c1 (configuration not stated),-0.417% (inactive)
16,NC(=O)COC(=O)c1ccc2c(c1)C(=O)N(Cc1ccco1)C2=O,-0.0741% (inactive)
17,CC(=O)N1CC[n+]2c(-c3ccc([N+](=O)[O-])cc3)csc21,-2.73% (inactive)
18,OC(CNCc1ccc(Cl)c(Cl)c1)c1ccccc1 (configuration not stated),0.815% (inactive)
19,Cc1c(C(=O)NC(=S)NCc2cccnc2)oc2ccccc12,-3.54% (inactive)
20,CN1CCN(C2Cc3ccc(Cl)cc3Sc3ccc(F)cc32)CC1 (configuration not stated),-2.1% (inactive)
21,O=C(C[n+]1ccc2c(c1)nnn2-c1ccccc1)c1ccc(Cl)cc1,-1.14% (inactive)
22,CCOc1ccc(C(=O)NC(C(=O)NCc2ccccn2)C(C)C)cc1 (configuration not stated),-4.42% (inactive)
23,C=CCN1C2CCCC1CC(NC(=S)Nc1cccc(OC)c1)C2 (configuration not stated),-0.0533% (inactive)
24,COc1ccc(N2CCN(C(=O)CCSCc3ccccc3F)CC2)cc1,1.14% (inactive)
25,CN1CCN(c2ccc3c(c2)OC[C@H](Cc2ccccc2)NS3(=O)=O)CC1,1.2% (inactive)
26,CCOc1ccc(Nc2nc(Cc3nnc(SCC(=O)c4ccc(C)cc4)o3)cs2)cc1,-0.186% (inactive)
27,C=CCOC(=O)N1CCC2CC1c1cc(-c3ccc(OC)cc3)ccc12 (configuration not stated),-0.638% (inactive)
